We go through 38 compounds from ChEMBL document CHEMBL5606458, “ASAP - ZIKV NS2B-NS3 protease fluorescence single point” (2024).

The experiment concerns the target Nonstructural protein 3 (Zika virus) (UniProt A0A024AXB9).
Setting [1] is: PRVABC59, Concentration 50.0 uM, Number of replicates 1.0.
Where [2] appears, read: PRVABC59, Concentration 15.0 uM, Number of replicates 1.0.

Among all 2,700 compounds or so, about 160 (5.9%) showed an effect of 50% or more. This is one part of a sample in which strong results are shown more often than they occur.

The inhibition is the relative decrease from the control value, in per cent.

Nonstructural protein 3 (Zika virus), sequence (A0A024AXB9 as listed by the source): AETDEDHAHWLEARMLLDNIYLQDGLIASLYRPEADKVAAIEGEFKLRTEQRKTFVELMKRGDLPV

For the compound `O=Cc1ccc(N2CCC(C(=O)NCCc3cc(F)cc(F)c3)CC2)cc1`, the inhibition under setting [1] is 19.3%.

In the case of `N#Cc1cccc(NC(=O)c2cccc(OCc3c(Cl)cccc3Cl)c2)c1`, the inhibition worked out at 6.21% (PRVABC59, Concentration 49.5 uM, Number of replicates 2.0, Standard deviation 1.7651619405536074 %); 10% (PRVABC59, Concentration 99.01 uM, Number of replicates 2.0, Standard deviation 1.834624667346594 %); 8.42% (PRVABC59, Concentration 198.0 uM, Number of replicates 2.0, Standard deviation 2.6293560952864428 %).

As for `O=C(NCc1ccccc1Oc1ccccc1)c1cc(Cl)ccc1NS(=O)(=O)c1ccc(Oc2ccccc2Cl)cc1`, under setting [2], the inhibition turned out to be 15.7%.

As to `O=Cc1ccc(N2CCC(C(=O)NCCN3C(=O)CSC3=O)CC2)cc1`, the inhibition under setting [1] amounted to 24.5%.

Turning to `Cc1cc(CO)c2cccc(Cc3ccccc3NC(=O)CCC3CCNCC3)c2n1`, the inhibition runs as follows: (PRVABC59, Concentration 49.95 uM, Number of replicates 2.0, Standard deviation 0.020358613704702253 %) 4.96%; (PRVABC59, Concentration 99.9 uM, Number of replicates 2.0, Standard deviation 1.9188023762412802 %) 26.8%.

Regarding `Cc1cc(CO)c2cccc(Cc3cccc(NC(=O)Cc4c(C)c5c(=O)[nH]n(C)c5[nH]c4=O)c3)c2n1`, the inhibition was determined as 29.7% (PRVABC59, Concentration 49.95 uM, Number of replicates 2.0, Standard deviation 0.9685022100006885 %) and 54.1% (PRVABC59, Concentration 99.9 uM, Number of replicates 2.0, Standard deviation 0.32116033435216484 %).

Take `Cc1cc(CO)c2cccc(NC(=O)CC3CCNCC3)c2n1`: the inhibition is, setting by setting: (PRVABC59, Concentration 49.95 uM, Number of replicates 2.0, Standard deviation 2.2586421938534733 %) 41.5%; (PRVABC59, Concentration 99.9 uM, Number of replicates 2.0, Standard deviation 1.48045087514324 %) 81%.

For `Cc1cc(CO)c2cccc(Cc3cccc(NC(=O)C[C@H]4CCCN4)c3)c2n1`, the inhibition (PRVABC59, Concentration 49.95 uM, Number of replicates 2.0, Standard deviation 0.1706171862678608 %) is -9.82%.

Consider `Cc1cc(CO)c2cccc(NC(=O)CC3CNC3)c2n1`, for which the inhibition is, setting by setting: (PRVABC59, Concentration 49.95 uM, Number of replicates 2.0, Standard deviation 1.5957700474656553 %) -6.72%; (PRVABC59, Concentration 99.9 uM, Number of replicates 2.0, Standard deviation 1.1039918524960535 %) -6.98%.

Take `Cc1cc(CO)c2cccc(Cc3cccc(NC(=O)CNC4CC4)c3)c2n1`: the inhibition is, setting by setting: (PRVABC59, Concentration 49.95 uM, Number of replicates 2.0, Standard deviation 2.20382385319093 %) -2.08%; (PRVABC59, Concentration 99.9 uM, Number of replicates 2.0, Standard deviation 2.3107066172874657 %) 1.16%.

Consider `Cc1cc(CO)c2cccc(NC(=O)Cc3c(C)c4c(=O)[nH]n(C)c4[nH]c3=O)c2n1`, for which the inhibition (PRVABC59, Concentration 49.95 uM, Number of replicates 2.0, Standard deviation 0.16559867672197162 %) amounted to 15% and the inhibition (PRVABC59, Concentration 99.9 uM, Number of replicates 2.0, Standard deviation 1.570678848435362 %) is 29.8%.

`Cc1cc(CO)c2cccc(NCC3CCNCC3)c2n1`: the inhibition (PRVABC59, Concentration 99.9 uM, Number of replicates 2.0, Standard deviation 2.951218090372617 %) was -5.37%.

In the case of `Cc1cc(CO)c2cccc(Cc3cccc(NC(=O)CCC4CCNCC4)c3)c2n1`, the inhibition came to 70.2% (PRVABC59, Concentration 49.95 uM, Number of replicates 2.0, Standard deviation 0.07125447361688171 %) and 94.6% (PRVABC59, Concentration 99.9 uM, Number of replicates 2.0, Standard deviation 0.2799306012648679 %).

As for `Cc1cc(CO)c2cccc(Cc3ccccc3NC(=O)Cc3c(C)c4c(=O)[nH]n(C)c4[nH]c3=O)c2n1`, the inhibition by setting is: (PRVABC59, Concentration 49.95 uM, Number of replicates 2.0, Standard deviation 2.3870518401485845 %) 19.5%; (PRVABC59, Concentration 99.9 uM, Number of replicates 2.0, Standard deviation 1.6185118125725577 %) 39.4%.

`Cc1cc(CO)c2cccc(NC(=O)C[C@H]3CCCN3)c2n1`: the inhibition is, setting by setting: (PRVABC59, Concentration 49.95 uM, Number of replicates 2.0, Standard deviation 2.649580260544395 %) 3.54%; (PRVABC59, Concentration 99.9 uM, Number of replicates 2.0, Standard deviation 2.639543831508496 %) 13.9%.

With `Cc1cc(CO)c2cccc(NC(=O)CCC3CCNCC3)c2n1`, the inhibition (PRVABC59, Concentration 49.95 uM, Number of replicates 2.0, Standard deviation 0.05519955890732387 %) was 98.6% and the inhibition (PRVABC59, Concentration 99.9 uM, Number of replicates 2.0, Standard deviation 0.045159842417240824 %) was 96.7%.

As to `Cc1cc(CO)c2cccc(Cc3ccccc3C(=O)N3CCO[C@@H](CN)C3)c2n1`, the inhibition (PRVABC59, Concentration 99.9 uM, Number of replicates 2.0, Standard deviation 2.9992587541792743 %) is -6.8%.

As to `O=Cc1ccc(N2CCC(C(=O)Nc3cc(Cl)c(F)cc3F)CC2)cc1`, the inhibition under setting [1] is 26.1%.

Regarding `COc1ccccc1N1CCN(C(=O)c2cc(Cl)ccc2NS(=O)(=O)c2ccc(Oc3ccccc3Cl)cc2)CC1`, the inhibition under setting [2] was 8.47%.

Consider `O=Cc1ccc(N2CCC(C(=O)Nc3ncc(F)cc3Br)CC2)cc1`, for which the inhibition under setting [1] is 19.1%.

On to `C[C@@H](NC(=O)OCc1ccccc1)C(=O)Nc1cccc(CN)c1`, for which the inhibition was -5.65% (PRVABC59, Concentration 49.5 uM, Number of replicates 2.0, Standard deviation 0.22300909071478295 %); -3.85% (PRVABC59, Concentration 99.01 uM, Number of replicates 2.0, Standard deviation 0.06482809074333463 %); -1.69% (PRVABC59, Concentration 198.0 uM, Number of replicates 2.0, Standard deviation 0.9413049329503056 %).

Take `CCOc1ccc(CNC(=O)c2cc(Cl)ccc2NS(=O)(=O)c2ccc(Oc3ccccc3Cl)cc2)cc1`: under setting [2], the inhibition came to 30.8%.

As for `Cc1cc(CO)c2cccc(Cc3ccccc3C(=O)N3CCC(C(=O)O)CC3)c2n1`, the inhibition by setting is: (PRVABC59, Concentration 49.95 uM, Number of replicates 2.0, Standard deviation 1.0591789629357544 %) -4.89%; (PRVABC59, Concentration 99.9 uM, Number of replicates 2.0, Standard deviation 2.3071221964090083 %) -5.26%.

On to `Cc1cc(CO)c2cccc(Cc3cccc(C(=O)N4CC[C@@H](CO)C4)c3)c2n1`, for which the inhibition reads like this: (PRVABC59, Concentration 49.95 uM, Number of replicates 2.0, Standard deviation 1.594011680945781 %) -6.14%; (PRVABC59, Concentration 99.9 uM, Number of replicates 2.0, Standard deviation 1.5520642713220405 %) 3.44%.

Consider `Cc1cc(CO)c2cccc(Cc3ccccc3C(=O)N3CCC(CN)CC3)c2n1`, for which the inhibition is 56.2% (PRVABC59, Concentration 49.95 uM, Number of replicates 2.0, Standard deviation 5.668177927575499 %) and 37.7% (PRVABC59, Concentration 99.9 uM, Number of replicates 2.0, Standard deviation 1.410491152712613 %).

Regarding `Cc1cc(CO)c2cccc(Cc3cccc(C(=O)N4CCC(C(=O)O)CC4)c3)c2n1`, the inhibition (PRVABC59, Concentration 49.95 uM, Number of replicates 2.0, Standard deviation 0.6921367263576601 %) was -3.78% and the inhibition (PRVABC59, Concentration 99.9 uM, Number of replicates 2.0, Standard deviation 0.04719115192807187 %) is -2.12%.

Regarding `Cc1cc(CO)c2cccc(Cc3cccc(C(=O)N4CCC(CN)CC4)c3)c2n1`, the inhibition is 94.6% (PRVABC59, Concentration 49.95 uM, Number of replicates 2.0, Standard deviation 0.3303341859864401 %) and 90.9% (PRVABC59, Concentration 99.9 uM, Number of replicates 2.0, Standard deviation 0.3198467013777773 %).

On to `Cc1cc(CO)c2cccc(Cc3ccccc3C(=O)N3CC[C@@H](O)C3)c2n1`, for which the inhibition reads like this: (PRVABC59, Concentration 49.95 uM, Number of replicates 2.0, Standard deviation 0.18876460771228748 %) -8.95%; (PRVABC59, Concentration 99.9 uM, Number of replicates 2.0, Standard deviation 1.2164824655212059 %) -7.58%.

Consider `O=C(N[C@H]1CC(=O)N(Cc2ccccc2)C1)c1cc(Cl)ccc1NS(=O)(=O)c1ccc(Oc2ccccc2Cl)cc1`, for which, under setting [2], the inhibition turned out to be 22%.

Consider `Cc1cc(CO)c2cccc(Cc3cccc(C(=O)NCc4c(C)noc4C)c3)c2n1`, for which the inhibition runs as follows: (PRVABC59, Concentration 49.95 uM, Number of replicates 2.0, Standard deviation 0.6344586798768046 %) -2.24%; (PRVABC59, Concentration 99.9 uM, Number of replicates 2.0, Standard deviation 0.2674164432987103 %) 1.65%.

Take `O=C(c1cc(Cl)ccc1NS(=O)(=O)c1ccc(Oc2ccccc2Cl)cc1)N1CCN(C(=O)[C@H]2COc3ccccc3O2)CC1`: the inhibition under setting [2] amounted to 19.2%.

For `Cn1cc(NC(=O)c2ccccc2C(F)(F)F)c(-c2ccccc2CO)n1`, the inhibition was -0.442% (PRVABC59, Concentration 49.5 uM, Number of replicates 2.0, Standard deviation 1.1938974234704913 %); 1.31% (PRVABC59, Concentration 99.01 uM, Number of replicates 2.0, Standard deviation 1.523480341882225 %); 2.85% (PRVABC59, Concentration 198.0 uM, Number of replicates 2.0, Standard deviation 2.1372444344514228 %).

For the compound `Cc1cc(Cl)c2c(N)ccc(C)c2n1`, the inhibition (PRVABC59, Concentration 49.95 uM, Number of replicates 2.0, Standard deviation 1.4741281735170297 %) is 80.8% and the inhibition (PRVABC59, Concentration 99.9 uM, Number of replicates 2.0, Standard deviation 0.2024559271573544 %) is 83.6%.

`Cc1cc(Cl)c2cccc(N)c2n1`: the inhibition is, setting by setting: (PRVABC59, Concentration 49.95 uM, Number of replicates 2.0, Standard deviation 7.781875381379218 %) 5.79%; (PRVABC59, Concentration 99.9 uM, Number of replicates 2.0, Standard deviation 5.7320152302040395 %) 14.4%.

Turning to `Cc1cc(N)c2c(Cl)ccc(Cl)c2n1`, the inhibition (PRVABC59, Concentration 49.95 uM, Number of replicates 2.0, Standard deviation 14.266771188329304 %) is -9.58%.

Consider `O=Cc1ccc(N2CCC(C(=O)NCc3c(F)cc(F)c(F)c3F)CC2)cc1`, for which, where the note is “PRVABC59, Concentration 10.0 uM, Number of replicates 1.0”, the inhibition was 22.5%.

With `COc1ccc(CN2CCC(c3c[nH]c4cccnc34)CC2)cc1`, the inhibition runs as follows: (PRVABC59, Concentration 49.5 uM, Number of replicates 2.0, Standard deviation 0.21004326604655832 %) 0.598%; (PRVABC59, Concentration 99.01 uM, Number of replicates 2.0, Standard deviation 0.8142417098777236 %) 6.55%; (PRVABC59, Concentration 198.0 uM, Number of replicates 2.0, Standard deviation 1.1254172872302635 %) 14.8%.

Turning to `O=Cc1ccc(N2CCC(C(=O)N(Cc3cnn(-c4ccccc4)c3)C3CC3)CC2)cc1`, under setting [1], the inhibition came out at 26.1%.
